Screening data from PubChem.
12-LOX inh: Primary qHTS assay for inhibitors of human arachidonate 12S-lipoxygenase (ALOX12): Round 2. 1.1% of 580,000 active. purified 12hLO, xylenol orange hydroperoxide absorbance. Potency, µM (doses to about 108 µM), actives largely listed as inhibitors. AID 1671190, 2021
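Purified human 12hLO (150 nM final) in 25 mM Hepes, 0.01% Triton X-100, pH 7.0 was preincubated 15 min at room temperature with compound. Then 40 uM arachidonic acid was added, 30 min. Hydroperoxide was read by Fe-XO absorbance ratio 573/405 nm.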
VDR inh: Inhibitors of the vitamin D receptor (VDR): qHTS; Vitamin D3 receptor (Homo sapiens), P11473; VDR-SRC2-3 peptide fluorescence polarization, 2 h; Potency, µM, usual class: inhibitors; 0.93% of 400,000 active
Target sequence (P11473 whole entry, looked up): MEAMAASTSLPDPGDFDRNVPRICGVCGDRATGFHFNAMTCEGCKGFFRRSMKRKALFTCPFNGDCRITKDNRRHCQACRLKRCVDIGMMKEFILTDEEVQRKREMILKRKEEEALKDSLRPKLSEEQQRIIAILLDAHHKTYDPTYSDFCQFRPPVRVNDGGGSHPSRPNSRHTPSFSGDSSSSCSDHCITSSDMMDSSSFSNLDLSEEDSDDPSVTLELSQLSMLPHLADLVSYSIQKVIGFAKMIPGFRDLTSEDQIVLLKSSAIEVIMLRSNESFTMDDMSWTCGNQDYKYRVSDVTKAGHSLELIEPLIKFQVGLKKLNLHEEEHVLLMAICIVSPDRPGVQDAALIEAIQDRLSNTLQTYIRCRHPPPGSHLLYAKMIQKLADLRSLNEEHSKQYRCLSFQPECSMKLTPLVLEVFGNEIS
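FP read-out; VDR + SRC2-3 coactivator peptide; 23 nl compound by pintool; 2 h RT incubation; reagents held at 4 deg C, protected from light.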
KAT2A inh: qHTS Assay for Inhibitors of GCN5L2; Histone acetyltransferase KAT2A (Homo sapiens), Q92830; GCN5L2 HAT assay, ThioGlo1 CoA-SH fluorescence; Potency, µM (doses to about 58.9 µM), usual class: inhibitors; 0.21% of 390,000 active
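GCN5L2 (20nM final) in 50mM HEPES, 0.1mM EDTA pH 7.5, 0.01% Tween-20 was preincubated 15 min at room temperature with compound, then given ThioGlo1 (50uM), H3(1-25) peptide (75uM) and acetyl-CoA (70uM); CoA-thiol fluorescence (Ex340/Em540) was read at 0 and 20 min.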
PLK1 PBD inh: qHTS for Inhibitors of PLK1-PDB (polo-like kinase 1 - polo-box domain): Primary Screen | Serine/threonine-protein kinase PLK1 (Homo sapiens), P53350 | Plk1 PBD binding of FITC phosphopeptide, fluorescence polarization | Potency, µM, hits mostly inhibitors | 2.8% of 360,000 active; further: series mostly up to about 57 µM; nearly all actives have a fitted effect of over 65% in size
Numbers stand for hits. Rows were chosen to be rich in hits. Some 3% of all compounds tested hit in one or more screens of this group. The call rests on the fitted dose curve; in most records, active means well fitted curve in the direction sought with a large enough effect; inconclusive means small, poorly fitted or top-dose-only effect, or another doubt; inactive means no such curve, though single readings can be large; an effect the other way counts as inactive or inconclusive.

What do the screens show for `CCOc1ccc(C2NC(=O)C(C#N)=C(S)N2c2cccc(C)c2)cc1OC` (stereo unspecified)?
12-LOX inh: inactive; VDR inh: 79µM; KAT2A inh: inactive; PLK1 PBD inh: inactive

Results for Cc1nn(-c2ccc(C(C)(C)C)cc2)c(C)c1[C@@H]1C=C[C@@H](NC(=O)NCc2ccccc2)C1 ?
12-LOX inh: inactive

How did CN(c1ccccc1)S(=O)(=O)c1ccc(NC(=S)NC(=O)C2CC2)cc1 do in these assays?
12-LOX inh: inconclusive; VDR inh: inactive; KAT2A inh: inactive; PLK1 PBD inh: inactive

What do the screens show for `O=C(Nc1ccc(F)cc1)c1nc2ccccc2nc1N1CCOCC1`?
12-LOX inh: inactive

How did CC(Nc1nc(-c2ccc3c(c2)NC(=O)CO3)cs1)c1ccccc1 (stereo unspecified) do in these assays?
12-LOX inh: inconclusive; VDR inh: inactive; KAT2A inh: inactive; PLK1 PBD inh: 16.8µM

How did O=C(C[n+]1ccc(CCSc2ccc(F)cc2)cc1)c1ccccc1 do in these assays?
VDR inh: inconclusive; KAT2A inh: inactive; PLK1 PBD inh: 1.9µM

What do the screens show for `Cc1ccc2sc(C)[n+](CCCS(=O)(=O)[O-])c2c1`?
12-LOX inh: inactive; VDR inh: inactive; KAT2A inh: inactive; PLK1 PBD inh: inactive

How did COc1ccccc1CNc1nc2ccccc2nc1NS(=O)(=O)c1ccc(C)c(C)c1 do in these assays?
12-LOX inh: inactive

What do the screens show for `Fc1ccc(SCCc2ccncc2)cc1`?
12-LOX inh: inactive; VDR inh: inconclusive; KAT2A inh: inconclusive; PLK1 PBD inh: 24µM

What do the screens show for `C=CCc1cccc2cc(C(=O)Nc3cccc(Cl)c3)c(=O)oc12`?
12-LOX inh: inactive; VDR inh: inactive; KAT2A inh: inactive

Results for Cc1cc(/C=C(\C#N)c2cccc(C(F)(F)F)c2)c(C)n1C ?
12-LOX inh: 40µM

Results for CCOC(=O)c1c(-c2ccccc2)csc1NC(=O)c1cc(-c2ccc(F)cc2)on1 ?
12-LOX inh: inactive; VDR inh: inconclusive; KAT2A inh: inactive

What do the screens show for `Cc1nc2c(=O)[nH]c(=S)[nH]c2[nH]c1=O`?
12-LOX inh: inactive; VDR inh: inactive; PLK1 PBD inh: 21µM

Results for CCC1C(=O)N=C(SCC(=O)Nc2ccc(Br)cn2)NC1=O (stereo unspecified) ?
12-LOX inh: inactive; VDR inh: inconclusive; KAT2A inh: inactive; PLK1 PBD inh: 27µM

Results for COc1c(C2=CC(=O)N(C)C2=O)c2c(n1C)C(=O)c1ccccc1C2=O ?
12-LOX inh: inconclusive; VDR inh: 13µM

Results for COc1ccc(OCC(=O)Nc2ccc3c(c2)nc(CCN2CCCC2)n3C)cc1 ?
12-LOX inh: inactive; VDR inh: inactive; KAT2A inh: inactive; PLK1 PBD inh: inactive

How did Cc1ccc(-c2noc(Cn3nc(C)c(S(=O)(=O)N4CCc5ccccc54)c3C)n2)cc1 do in these assays?
12-LOX inh: inactive

How did O=C(O)c1ccccc1SCc1ccccc1Cl do in these assays?
12-LOX inh: inactive

What do the screens show for `O=C(Oc1ccc2ccc(O)cc2c1)C1CCCCC1`?
12-LOX inh: inconclusive; VDR inh: inconclusive; KAT2A inh: inactive; PLK1 PBD inh: 4.2µM

Results for CCOc1cc(/C=N\NC(=O)C2C(=O)NCC2c2ccccc2)ccc1OC (stereo unspecified) ?
12-LOX inh: inactive; VDR inh: inactive; KAT2A inh: inactive; PLK1 PBD inh: inactive

How did O=C(CSc1nnc(Cc2ccc3c(c2)OCO3)n1C1CCCCC1)NC1CCCC1 do in these assays?
12-LOX inh: inactive; VDR inh: inactive; KAT2A inh: inactive; PLK1 PBD inh: inactive

What do the screens show for `Cc1ccc2c3cc(-c4ccccc4)cn3ccn12`?
12-LOX inh: 0.79µM

Results for CC(C)CCN1CCn2c(nnc2-c2cccnc2)C1 ?
12-LOX inh: inactive

What do the screens show for `c1ccc2cc(CN3CCN(Cc4c[nH]c5ccccc45)CC3)ccc2c1`?
12-LOX inh: 1.78µM

What do the screens show for `COc1ccc(-c2sc(Nc3ccccc3)n[n+]2-c2ccccc2)cc1Br`?
12-LOX inh: inconclusive; VDR inh: inactive; KAT2A inh: inactive; PLK1 PBD inh: inconclusive

How did Oc1ccccc1Oc1ncc(Br)c(N2CCOCC2)n1 do in these assays?
12-LOX inh: inactive; VDR inh: inactive; KAT2A inh: inactive; PLK1 PBD inh: inactive

How did Cc1ccc([C@@H]2CC=C(C(=O)O)[C@H](c3ccc(F)cc3)N2S(=O)(=O)c2ccc(C)cc2)cc1 do in these assays?
12-LOX inh: inactive; VDR inh: inactive; KAT2A inh: inactive; PLK1 PBD inh: inactive

How did Cc1ccc(NC(=O)c2cc(C)nc3ccccc23)cc1 do in these assays?
12-LOX inh: inactive; VDR inh: inactive; KAT2A inh: inactive; PLK1 PBD inh: inactive

What do the screens show for `CCOc1cc(C(=O)Nc2cnc3ccccc3c2)ccc1OC`?
12-LOX inh: inactive

What do the screens show for `COc1ccc(NC(=O)Cn2ccc3cc(Cl)ccc32)c(OC)c1`?
12-LOX inh: inactive

How did Cn1c(COc2ccc(C(C)(C)C)cc2)nnc1SCc1ccc(F)cc1 do in these assays?
12-LOX inh: inactive

What do the screens show for `CN(C)c1ccc(NC(=O)c2ccc(N3CCOCC3)nc2)cc1`?
12-LOX inh: inactive; VDR inh: 79µM; KAT2A inh: inconclusive; PLK1 PBD inh: inactive

How did CC(C)C(C#CCN1CCCCC1)(c1ccccc1)c1ccccc1 do in these assays?
12-LOX inh: 20µM

What do the screens show for `COC(=O)Nc1c(C)cccc1C(C)C`?
12-LOX inh: inactive

Results for O=C(Nc1ccc(C(=O)O)cc1)/C(=C\c1ccc2c(c1)OCO2)NC(=O)c1ccco1 ?
12-LOX inh: inactive; VDR inh: inactive; KAT2A inh: inactive; PLK1 PBD inh: inactive

What do the screens show for `COc1cc(CCC(=O)Nc2cnc3ccccc3c2)cc(OC)c1OC`?
12-LOX inh: inactive; VDR inh: inactive; KAT2A inh: inactive; PLK1 PBD inh: inactive

How did COc1cc(Br)cc2cc(C(=O)N3c4ccccc4CC3C)c(=O)oc12 (stereo unspecified) do in these assays?
12-LOX inh: inactive

How did S=C(NC1CCCCC1)N1CCOCCOCCN(C(=S)NC2CCCCC2)CCOCC1 do in these assays?
12-LOX inh: inactive; VDR inh: inactive; KAT2A inh: inactive; PLK1 PBD inh: inactive

Results for CC(=O)Nc1ccc(NC(=O)C2(C)CC2(Cl)Cl)cc1 (stereo unspecified) ?
12-LOX inh: inactive; VDR inh: 79.4µM; KAT2A inh: inactive; PLK1 PBD inh: 21.2µM

How did CCOC(=O)c1cc(-c2ccccc2)sc1NC(=O)CC do in these assays?
12-LOX inh: inactive; VDR inh: inconclusive; KAT2A inh: inactive; PLK1 PBD inh: 21µM

How did CCCCCCCCOc1ccc(C2OC34CCCCC3C(C#N)(C#N)C2(C#N)C(=N)O4)cc1 (stereo unspecified) do in these assays?
VDR inh: inactive; KAT2A inh: inactive; PLK1 PBD inh: 24µM

How did O=C(O)c1ccc(/C=C/C(=O)c2cccs2)cc1 do in these assays?
12-LOX inh: inactive

How did O=C(CNS(=O)(=O)c1ccc(C(=O)N2CCCCC2)cc1)N1CCCCC1 do in these assays?
12-LOX inh: inactive; VDR inh: inactive; KAT2A inh: inactive; PLK1 PBD inh: 30µM

Results for COc1cc(C(=O)Nc2oc3ccccc3c(=O)c2-c2ccc3c(c2)OCO3)cc(OC)c1OC ?
12-LOX inh: inactive
